# Screens deposited in PubChem by National Center for Advancing Translational Sciences (NCATS).
# This is a sample that favours compounds with a hit; in the whole collection about 14% have one here.
# Lassa entry inh: Lassa virus entry inhibition | Potency, µM (doses to about 37.9 µM), hits mostly inhibitors | 300,000 compounds, 1.2% hits | Lassa virus pseudotype entry inhibition, cell reporter; calls by dose curve; tested in HEK293 cells; further: nearly all actives have a fitted effect of over 50% in size
# Pf growth 48h: inhibits P. falciparum growth in the first generation, 48 h | AID 504832 | P. falciparum luciferase growth in erythrocytes, 48 h | Potency, µM (top dose mostly 28.7 µM), most hits filed as inhibitors | 310,000 compounds, 5.9% hits
#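 Here the parasites carry a stable luciferase gene and grow inside erythrocytes in Albumax-based RPMI medium with compound for one erythrocytic cycle. Activity is scored as loss of luminescent signal.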
# HCMV inh: blocks human cytomegalovirus replication; HFF cells, HCMV-luciferase reporter, 72 h; hits give low values; activity change, negative = inhibition, % at 57.5 µM; 410,000 compounds, 4.5% hits; AID 1259415; in the data active means activity change below about -60%; inconclusive means no clear call, values can overlap the other calls; inactive means above about -39%
#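 Inhibition of viral replication was scored as loss of reporter luminescence in HFFs infected with HCMV-luciferase (MOI 1 PFU/cell) for 72 h; compounds tested at 2 doses, normalized to buffer and Salinomycin controls.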
# HCV inh: blocks hepatitis C virus. Potency, µM (titrated, usually from 41.8 µM), actives largely listed as inhibitors. AID 651820. Huh7.5.1 HCVcc-Cre infection, luciferase reporter, 44 h. 340,000 compounds, 3.4% hits
#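 Reporter virus HCVcc-Cre (~0.5 moi) infects cells exposed to compound; seeding density 1,000 cells/well with 4 h settling beforehand. Luminescence, 15 sec read, taken 44 h post-infection following a 15 min RT substrate incubation.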
# Pf growth 96h: P. falciparum growth inhibition at 96 hours; 320,000 compounds, 6.9% hits; P. falciparum luciferase reporter growth, 96 h; Potency, µM (highest dose often 28.7 µM), actives largely listed as inhibitors
#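 Parasite growth measured via integrated firefly luciferase reporter in P. falciparum. Infected erythrocytes at 2% hematocrit, 0.05% parasitemia final were treated 96 hours at 37 C under 5% CO2, and luminescence was read.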
# MARV entry inh: Marburg virus entry inhibition; 300,000 compounds, 1.8% hits; Marburg virus pseudotyped entry inhibition, cell reporter; Potency, µM (titrated, usually from 37.8 µM), hits mostly inhibitors; calls by dose curve; tested in HEK293 cells
# Hits are given with their value; – = inactive; ? = inconclusive; · = no result shown. Unless noted, the call rests on the fitted dose curve; in most records, active means well fitted inhibition curve with a large enough effect; inconclusive means small, poorly fitted or top-dose-only effect, or another doubt; inactive means no such curve, though single readings can be large or run the other way.
SMILES,Lassa entry inh,Pf growth 48h,HCMV inh,HCV inh,Pf growth 96h,MARV entry inh
Cc1nn2c(nc(N3CCOCC3)c3ccccc32)c1C=C(C#N)C#N,–,–,–,–,–,–
Cc1cccc2c1N(N=O)CCC2,–,–,–,–,–,?
Cc1ccc(C(=O)Nc2cccc(C(F)(F)F)c2)cc1NC(=O)c1c[nH]c2cc(C(F)(F)F)ccc2c1=O,·,·,–,–,·,·
CCOc1ccc(NC(=O)c2ccncc2)cc1,–,–,–,–,?,–
Cc1nn2c(NCc3cccnc3)c3c(nc2c1-c1ccccc1)CCC3,?,?,?,–,1.47µM,?
COc1cc(/C=c2\s/c(=C\C(=O)C(C)(C)C)[nH]c2=O)cc(OC)c1OC,?,?,–,?,?,?
CCOC(=O)C1=CC[C@@H](c2ccccc2)N(S(=O)(=O)c2ccc(C)cc2)[C@H]1/C=C/c1ccccc1,·,·,–,·,·,·
O=S(=O)(c1ccc(SCCOc2cccc(Br)c2)nc1)N1CCCC1,–,?,–,10µM,?,–
COc1cccc(/C=C(\C#N)c2nc3ccccc3c(=O)[nH]2)c1OC,–,·,–,·,·,·
CN(CC(=O)Nc1cccc(F)c1)C(=O)c1ccccc1OCC(=O)Nc1cccc(C(F)(F)F)c1,–,?,–,?,?,–
CCN1C(=O)[C@@H]2[C@H]3[C@H](O)[C@H](O)CC(=NOCC[C@@H]4C=C[C@H](OC(C)=O)[C@@H](COC(C)=O)O4)[C@@H]3CC[C@H]2C1=O,·,·,·,·,·,–
O=C(NCCN1CCOCC1)N1CCOCC1,–,–,–,–,–,?
c1ccc(CNCCCNCCCCNCCCNCc2ccccc2)cc1,?,·,-97,?,·,?
CCOc1cc(S(=O)(=O)Nc2ccc(CC)cc2)ccc1Cl,–,–,–,–,·,–
COc1cc2c(cc1OC)C(SC)=NC1(CCCC1)C2,–,10.4µM,–,?,–,?
Cn1c(O)c(/C=N/NC(=O)c2cc3ccccc3cc2O)c2ccccc21,–,?,–,?,?,?
COC(=O)c1cn(CCOc2ccc(C)cc2)c2ccccc12,–,·,–,?,?,?
COc1cc(-c2nc(-c3ccccn3)no2)cc(OC)c1OC,–,–,–,4µM,–,–
C=CCN1C(=O)CSc2ccc(C(=O)NC(C)c3ccccc3)cc21 (configuration not stated),·,–,–,–,9.3µM,·
CCc1nn(C)c2c(=O)c(=O)c2n(C)[nH]1,–,–,–,–,–,?
COc1ccc(OC2CCN(S(=O)(=O)c3cccc(F)c3)CC2)cc1,–,–,-97.4,?,–,–
Cc1cc(C)n2nc(C(=O)N3CCN(c4ccc([N+](=O)[O-])cc4)CC3)nc2n1,·,?,–,–,5.9µM,·
Nc1ccn([C@@H]2O[C@H](CNCc3ccc(N4CCNCC4)cc3)[C@@H](O)[C@H]2O)c(=O)n1,·,·,–,·,·,·
CN(C)c1ccc(C(=O)OCC(=O)NCCNC(=O)COC(=O)c2ccc(N(C)C)cc2)cc1,–,–,–,–,–,?
COc1cc2c(cc1OC)-c1cc3ccc(OC)c(OC)c3c[n+]1CC2,·,0.19µM,–,?,0.17µM,·
SMILES,Lassa entry inh,Pf growth 48h,HCMV inh,HCV inh,Pf growth 96h,MARV entry inh
CCOc1ccc(NC(=O)c2c(NC(=O)CNCCN3CCOCC3)sc3c2CCC3)cc1,·,0.329µM,?,?,–,·
CCN(CC)CCCNc1cc(C)c(C#N)c2nc3ccccc3n12,·,·,–,·,·,·
O=C(Nc1cccc(-c2nc3ccccc3[nH]2)c1)c1ccco1,–,?,–,?,15µM,?
CC(C)CC(=O)N1CCN(c2ccc([N+](=O)[O-])cc2Cl)CC1,–,–,–,–,–,?
COc1ccc(-c2nc(CCNC(=O)c3cccs3)cs2)cc1OC,?,·,-84,·,·,·
C[C@H](OC(=O)NCc1ccc(C(F)(F)F)cc1)[C@@H]1O[C@@]2(C)CCC[C@@H]1O2,·,–,–,–,–,·
CCCN(CCC)c1ncnc2nc[nH]c12,·,–,-88,–,?,·
Clc1cccc(Nc2ncnc3c2nc2n3CCCCC2)c1,–,·,–,·,·,·
CC(C)NC(=O)NC(=O)COC(=O)c1cc(S(=O)(=O)N2CCCCC2)ccc1N1CCOCC1,·,8.28µM,–,–,?,·
CC(=O)Nc1ccc(NC(=O)C(C)Oc2ccc(C)nc2[N+](=O)[O-])cc1 (configuration not stated),–,–,–,–,–,?
O=[N+]([O-])c1cccc(-c2nnc(-c3ccccc3)o2)c1,?,–,–,–,–,?
